# Compounds with a hit are over-represented: about 0.93% of the library has one in this group of screens.
# TRb SRC2 PPI – disrupts binding of human TR beta to SRC2; actives 0.065% (n = 280,000); TRbeta-SRC2 peptide binding, fluorescence polarization; receptor liganded with 1 µM T3; P10828; Potency, µM (series often up to 106 µM), for inactives: at the top dose activity change, negative = inhibition, actives largely listed as inhibitors; AID 1469;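 further: potency means the concentration at half of the fitted maximal effect; plate controls were bound peptide for no effect and peptide without receptor for full effect; nearly all actives have a fitted effect of over 50% in size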
# Target sequence (P10828 whole entry, looked up): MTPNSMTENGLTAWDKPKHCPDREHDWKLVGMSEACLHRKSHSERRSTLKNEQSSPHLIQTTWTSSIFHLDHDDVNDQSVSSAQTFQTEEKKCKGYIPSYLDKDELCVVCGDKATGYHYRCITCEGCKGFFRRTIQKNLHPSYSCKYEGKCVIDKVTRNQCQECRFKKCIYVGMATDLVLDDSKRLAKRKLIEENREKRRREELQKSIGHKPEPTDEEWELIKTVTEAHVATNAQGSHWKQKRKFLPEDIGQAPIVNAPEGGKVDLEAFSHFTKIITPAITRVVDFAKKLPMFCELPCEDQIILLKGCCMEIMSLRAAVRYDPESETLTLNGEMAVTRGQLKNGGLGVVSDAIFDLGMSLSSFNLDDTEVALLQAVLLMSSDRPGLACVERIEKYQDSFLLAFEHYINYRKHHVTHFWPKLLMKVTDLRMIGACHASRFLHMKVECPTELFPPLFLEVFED
#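 Fluorescence polarization of 20 nM Texas Red SRC2 peptide with 0.6 uM human TRb ligand-binding domain, in Tris buffer with 1uM T3 and 5% DMSO. Incubated 5 hr ambient; normalized to unbound and bound controls.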
# FBPA coupling cs – inhibits coupling enzyme system, counter-screen for aldolase hits; coupling enzyme system counterscreen, AmpLite Red fluorescence; activity change, negative = inhibition, % at 58.2 µM, hits read low; actives 0.67% (n = 290,000); AID 2472; in the data active means activity change below about -30%; further: on the % scale 0 is the no-effect control and ±100 the full control effect
#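 Counterscreen lacking aldolase: glyceraldehyde-3-phosphate coupling-enzyme reagent preincubated 10 min at RT with compound (at 57.5 uM final), then substrate/coupling system with AmpLite Red added; fluorescence read at 525/598 nm after 20 min RT.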
# RGS12 GoLoco inh-1 – RGS12 GoLoco-Gai1 interaction inhibition | actives 0.44% (n = 230,000) | Potency, µM (doses to about 61.6 µM), for inactives: at the top dose activity, negative = inhibition, actives largely listed as inhibitors | Gai1:RGS12 GoLoco peptide FP, rhodamine, 10 min | P63096 | AID 880; active means well fitted inhibition curve with a large enough effect, not every such curve was filed as active; inactive means no such curve, though single readings can be large or run the other way; further: potency means the concentration at half of the fitted maximal effect; on the % scale 0 is the no-effect control and ±100 the full control effect; nearly all actives have a fitted effect of over 30% in size
# TR SRC2 fluor cs – counter-screen for TRb-SRC2 inhibitors: fluorescence interference | Potency, µM (highest dose often 106 µM), for inactives: at the highest dose fluorescence change, negative = quenching | actives 0.29% (n = 280,000) | TRb/SRC2 Texas Red total fluorescence interference; active means well fitted curve in either direction with a large enough effect; inconclusive means small, poorly fitted or top-dose-only effect; further: potency means the concentration at half of the fitted maximal effect; on the % scale 0 is the no-effect control and ±100 the full control effect
#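 Human TRβ ligand-binding domain (0.6 uM) and Texas Red SRC2 peptide (20 nM) in Tris buffer with 1 uM T3 and 5% DMSO were incubated with pinned compound for 5 hr at ambient temperature. Total fluorescence was computed as S + 2P (555/632 nm).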
# RGS12 GoLoco inh-2 – disrupts Gai1 binding to human RGS12 GoLoco peptide; shares compounds with RGS12 GoLoco inh-1; Gai1/rhodamine-RGS12 GoLoco peptide fluorescence polarization; Potency, µM (highest dose often 57.1 µM), inactives show at the highest dose activity, negative = inhibition, usual class: inhibitors; actives 50% (n = 110)
# * = called active by the depositor; ? = inconclusive; nt = no result shown; ! = not confirmed by another sample; [ ] = dose if it differs, or a comment. Unless noted, the call rests on the fitted dose curve; in most records, active means well fitted curve in the direction sought with a large enough effect; inconclusive means small, poorly fitted or top-dose-only effect, or another doubt; inactive means no such curve, though single readings can be large; an effect the other way counts as inactive or inconclusive.
SMILES,TRb SRC2 PPI,FBPA coupling cs,RGS12 GoLoco inh-1,TR SRC2 fluor cs,RGS12 GoLoco inh-2
CCn1c(SCC(=O)N(C(C)C)C(C)C)nnc1-c1cc2ccccc2cc1O,-1%,0,3.2µM*,-4%,?
COc1ccc(N2C(=O)[C@H]3[C@@H](C2=O)C2c4ccccc4C=NN2[C@H]3C(=O)C(C)(C)C)cc1 (some centres not stated),8%,0,4%,-2%,nt
CCN(CC)C(=O)CSc1nnc2sc3ccccc3n12,-2%,0,-2%,-2%,nt
C=CCC(C)(O)c1ccc(OC)cc1 (configuration not stated),-1%,1,5%,-2%,nt
COc1cccc(N2CCN(C(=O)CCCn3c(=O)[nH]c4ccc(Br)cc4c3=O)CC2)c1,-2%,nt,nt,-1%,nt
Fc1ccc(Nc2ncnc3c2nc2n3CCCCC2)c(F)c1,6%,nt,nt,-21%,nt
CNc1ccccc(C(=O)/C=C/c2ccccc2OC)c1=O,-2%,-30*,15%,-1%,nt
CCCCn1c(SCC(=O)N2CCOCC2)nc2ccccc2c1=O,nt,1,nt,nt,nt
CCc1nnc(SCc2nc(-c3ccccc3Cl)oc2C)c2cc3sc(C)cc3n12,-2%,nt,nt,-1%,nt
O=C(CSCc1ccccc1)N/N=C/c1ccc(OCC(=O)N2CCCCC2)cc1,15%,2,-5%,1%,6%
Cc1n(CC(O)COCc2ccccc2)c2ccccc2[n+]1C (configuration not stated),-2%,1,8.9µM*,-1%,13µM*
Nc1cc(N)nc(SCC(=O)Nc2ccc(Br)cc2Cl)n1,-9%,1,6.3µM*,-6%,?
CCOc1ccc(C2OC34CCCCC3C(C#N)(C#N)C2(C#N)C(=N)O4)cc1OC (configuration not stated),-9%,-6,1.4µM*,1%,nt
Cc1ccc([N+](=O)[O-])c2cccnc12,-14%,-1,-1%,0%,nt
C=CCc1cc(/C=N\NC(=O)CSc2nnc(CCCc3ccc(OC)c(C)c3)o2)cc(OC)c1O,-1%,0,14µM*,3%,?
CCC(=O)Nc1ccc(-c2nnc(SCC(=O)NCC3CCCO3)n2C)cc1 (configuration not stated),10%,0,-6%,-2%,12%
COc1ccc(/C(=N/OC(C)=O)c2nccc3cc(OC)c(OC)cc23)cc1OC,-5%,-32*,4%,-5%,nt
Cn1c(SCC(=O)Nc2ccc3c(c2)oc2ccccc23)nnc1-c1ccccc1,-5%,0,3.5µM*,0%,7.9µM*
O=C(c1ccc(F)cc1F)N1CCC(c2nc(-c3ccc(S(=O)(=O)N4CCCC4)cc3)no2)CC1,-3%,nt,nt,1%,nt
Cc1cc(C)c2c(=O)n(CC(=O)Nc3cccc(Cl)c3C)sc2n1,2%,3,4µM*,0%,14µM*
CCSc1nnc(NC(=O)c2ccc(Br)s2)s1,-6%,-27,0%,-1%,nt
Cc1cc(Nc2ccccc2F)n2nc(Cc3ccc(Cl)cc3)nc2n1,-5%,nt,nt,0%,nt
COCCn1c(N)c(S(=O)(=O)c2cccs2)c2nc3ccccc3nc21,?,-33*,-20%,-10%,nt
COc1ccccc1NC(=O)C1=C(C)Nc2nc(SCc3ccc(Cl)cc3)nn2C1c1ccccc1Cl (configuration not stated),-1%,nt,nt,7%,nt
Cc1[nH]c2ccccc2c1C(=O)CN1CCN(C2CCCCC2)CC1,0%,0,1.8µM*,-3%,?
SMILES,TRb SRC2 PPI,FBPA coupling cs,RGS12 GoLoco inh-1,TR SRC2 fluor cs,RGS12 GoLoco inh-2
COc1ccc(OC)c(CCNC(=O)Cn2sc3nc(C)cc(C)c3c2=O)c1,-9%,3,11µM*,-6%,4µM*
CCC(C)NC(=O)CSc1nc2ccc(N3CCOCC3)cc2c(=O)n1CCc1ccccc1 (configuration not stated),-28%,-22,8%,1%,nt
CC(=O)Nc1ccc(S(=O)(=O)Nc2cccc3cccnc23)cc1,-4%,-4,nt,1%,nt
NC(=O)NC1NC(=O)NC1=O (configuration not stated),-1%,2,18µM*!,-1%,?
Cc1noc(Cn2c(=O)c3cc4c(cc3n(CC(=O)Nc3ccccc3F)c2=O)OCO4)n1,-9%,nt,nt,-1%,nt
S=c1[nH]nc(-c2ccncc2)n1/N=C/C=C/c1ccco1,-4%,-10,13%,-3%,nt
O=C(Nc1cccc(Nc2cc(Nc3cccc(C(F)(F)F)c3)ncn2)c1)C1CC1,nt,nt,nt,nt,6%
Cc1nnc(N/N=C/c2ccc(Br)cc2)n1N,nt,0,nt,nt,nt
O=c1c2ccccc2ncn1Cc1ccc(Cl)c(Cl)c1,nt,0,nt,nt,nt
CCCCOc1ccccc1C1C(C(N)=O)=C(C)Nc2nnnn21 (configuration not stated),-17%,-1,-1%,-1%,nt
CCOC(=O)CN1C(=O)C(O)(c2c(C)[nH]c3ccccc23)c2ccccc21 (configuration not stated),3%,-30*,18%,-4%,nt
COC(=O)C1C[C@@H]2C3=C(C(=O)[C@@](C)(NC(=O)c4ccccc4)C3[C@H](C(=O)OC)C1)[C@H](C)n1c(=O)n(-c3ccccc3)c(=O)n12 (some centres not stated),-7%,2,nt,0%,nt
COc1ccc(Nc2ccc(OC)cc2)cc1,?,-41*,-37%,12%,nt
O=C(c1ccccc1)c1c2c(cc3sc4ccccc4[n+]13)-c1cccc3cccc-2c13,-14%,0,1.3µM*,19%,nt
CCOC(=O)c1ccc(N2C(=O)c3[nH]nc(-c4ccc(C)cc4)c3C2c2cccs2)cc1 (configuration not stated),-5%,nt,nt,-2%,nt
CCOC(=O)c1nnn(C(CC)C(=O)Nc2c(C)cccc2C)c1C(=O)OCC (configuration not stated),-3%,nt,nt,-1%,nt
Nc1ccc(-c2ccc(Nc3cc(S(=O)(=O)O)c(N)c4c3C(=O)c3ccccc3C4=O)cc2)c(S(=O)(=O)O)c1,nt,nt,-27%[14.2 µM],nt,nt
CCOC(=O)C1CCN(c2nc3c(S(=O)(=O)c4ccccc4)nnn3c3ccsc23)CC1,-4%,nt,nt,-3%,nt
CN=C1N[C@H](c2ccccc2)N(c2ccccc2)S1,-4%,0,5.6µM*,-2%,13µM*
COc1ccc(CSCC(=O)N/N=C/c2ccc(OCC(=O)N3CCCCC3)cc2)cc1,-6%,1,3.5µM*,-1%,?
Cc1cc(C)c2c(=O)n(CC(=O)Nc3ccc(Br)c(C)c3)sc2n1,2%,5,-26%,-3%,-14%
O=C1c2cccc3c(O)ccc(c23)C(=O)N1Cc1ccco1,-6%,-9,11µM*,-7%,10µM*
CC1(C)Oc2ccc3ccc(=O)oc3c2/C(=C/N)C1=O,-11%,1,6%,-2%,nt
O=c1[nH]c(CN2CCN(c3ccccc3Cl)CC2)nc2ccsc12,0%,0,-1%,2%,nt

# Screening results: PubChem BioAssay, National Center for Advancing Translational Sciences (NCATS)
